Measured values taken from the supplement of paper PMC4166925.
± gives the standard deviation of the averaged measurements. Over roughly 33,000 sequences, “E-score (dimensionless, -0.5 to 0.5)” has its median near -0.046; the highest 2% begin near 0.36. This is one part of a sample in which the highest values are shown more often than they occur.

test system: T1, SpTbr T-box DNA-binding domain (GST fusion); test: PBM E-score of 8-mer (E-score (dimensionless, -0.5 to 0.5)); Tbr is Tbrain of the sea star Patiria miniata (Pm) or the sea urchin Strongylocentrotus purpuratus (Sp); higher = stronger binding preference; conditions: the construct has about 5 more residues each side
T1 sequence: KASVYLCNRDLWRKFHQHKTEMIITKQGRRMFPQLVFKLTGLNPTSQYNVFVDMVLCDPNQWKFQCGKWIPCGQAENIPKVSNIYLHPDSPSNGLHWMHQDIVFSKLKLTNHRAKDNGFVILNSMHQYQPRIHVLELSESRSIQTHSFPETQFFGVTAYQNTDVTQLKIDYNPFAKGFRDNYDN
Procedure: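 Universal protein-binding microarray (Agilent AMADID 016060, 60-bp probes with a 35-bp variable region) incubated with 200 nM GST-fused Strongylocentrotus purpuratus Tbr T-box DNA-binding domain (residues 362-554) in PBS pH 7.5. Scored for every ungapped 8-mer (given with its reverse complement) as E-score (range -0.5 to 0.5; >0.45 counts as bound) and Z-score of median probe intensity. Two replicate arrays (datasets 1 and 2).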
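Also: protein at 200 nM in PBS on universal double-stranded arrays.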

Sequence	PBM E-score of 8-mer
ACCTTAGC	0.211 ± 0.014
ACTCTCTC	0.0136 ± 0.068
ACGGCAGT	-0.173 ± 0.031
AAGGCGTA	0.153 ± 0.028
CCCTTACG	-0.0777 ± 0.068
CCACCCTC	0.0803 ± 0.068
ACCAGTAG	-0.2 ± 0.063
CGCTCACC	0.0959 ± 0.018
ACACTTCT	0.383 ± 0.035
AGGTGGCA	0.432 ± 0.015
AAGCGATA	0.2613 ± 0.002
AAGTGTGT	0.331 ± 0.0059
CCGACCCG	-0.073 ± 0.13
CGACCATC	0.0183 ± 0.023
GACCTGCC	0.0636 ± 0.012
AGTTGCTA	0.239 ± 0.042
AATGACAG	0.0199 ± 0.049
ACACATCT	0.31 ± 0.029
TGTGAGAA	0.4336 ± 0.0026
GAGTTTGA	0.00341 ± 0.029
AGCTGTCA	0.382 ± 0.022
AGGTGCTG	0.4215 ± 0.0039
GACGGGCC	-0.12 ± 0.046
CCTTCACG	0.278 ± 0.019
GTCACACA	0.409 ± 0.03

Sequence	PBM E-score of 8-mer
CGCAGCAC	0.0169 ± 0.017
CGATCACG	0.221 ± 0.037
AAGTGGTA	0.083 ± 0.018
AGTGCTAT	0.243 ± 0.079
CTGTCGCA	0.235 ± 0.054
ATTTCACG	0.293 ± 0.04
CTGTGAAA	0.396 ± 0.017
GTCTATAA	-0.0104 ± 0.0026
CAGTATTC	-0.193 ± 0.092
CCTTTTAG	0.0506 ± 0.044
ACGCAAGC	-0.101 ± 0.061
ACTGGTAC	-0.0857 ± 0.01
AACACCTC	0.481 ± 0.0063
AGCCGTCG	0.0127 ± 0.019
CACAACAG	0.198 ± 0.0064
AGACCATG	-0.0594 ± 0.025
ACTCAATC	-0.0092 ± 0.032
CACACAAG	0.179 ± 0.038
TATGTTAA	0.0661 ± 0.067
ATAGGCTC	-0.167 ± 0.02
GCGTGTCA	0.313 ± 0.024
ACGTGATG	0.0808 ± 0.05
GTGCCAAC	0.4114 ± 0.0035
ACACGTGT	0.395 ± 0.0082
AACACCCC	0.39126 ± 9.9e-05

Sequence	PBM E-score of 8-mer
ACTCGCAG	0.0332 ± 0.026
TGTGATAA	0.377 ± 0.017
GCGTGTTA	0.302 ± 0.018
ACAGCCCT	-0.109 ± 0.054
ATATGAAT	-0.00217 ± 0.023
TACCCGGA	-0.128 ± 0.15
AATCAGTC	-0.0936 ± 0.015
CATCGACA	0.222 ± 0.013
TGCGAACA	0.419 ± 0.015
AGGAGGTG	0.391 ± 0.03
GCAGCCAC	0.126 ± 0.026
CACAGGTG	0.453 ± 0.005
AGTGCGAG	0.408 ± 0.022
GTACTTGA	0.0232 ± 0.044
CAGATCGA	-0.12 ± 0.014
GCACCTTA	0.404 ± 0.026
ATCGACAC	0.389 ± 0.013
GCGAACGA	0.283 ± 0.035
CTGAGAAA	-0.0469 ± 0.13
CGACCTGC	0.177 ± 0.026
ACTCTTAG	-0.106 ± 0.0089
AACTCTGC	0.164 ± 0.011
ATTGCGAA	0.284 ± 0.041
AGTATCGC	0.185 ± 0.0083
AGTAGGTG	0.3972 ± 0.0024

Sequence	PBM E-score of 8-mer
ACAAAACA	0.0943 ± 0.064
ATGGTGTA	0.127 ± 0.015
CGTGTCTA	0.135 ± 0.05
AGTTGTTA	0.369 ± 0.04
AGCGCCTC	0.268 ± 0.0083
TTGCGAAA	0.33 ± 0.038
GATGCCTA	-0.279 ± 0.11
ATGACGGA	-0.139 ± 0.0034
ACGCCGGC	0.242 ± 0.0047
ATCACGCG	0.357 ± 0.012
CATTGTCG	0.038 ± 0.0095
CAGAGCTC	-0.265 ± 0.01
GAGTTAGC	0.0856 ± 0.074
CTACGCAC	0.0937 ± 0.02
GCGCCACA	0.223 ± 0.014
CGACTGCA	-0.155 ± 0.0016
GAACGATC	0.0814 ± 0.028
ACGTGCCA	0.361 ± 0.033
CACCTAAA	0.3188 ± 0.00098
CGATGACG	0.0899 ± 0.049
AATTGGAC	-0.187 ± 0.049
CGGCGCCC	0.0161 ± 0.043
CACAGCGC	0.0949 ± 0.014
AACCTTCA	-0.0641 ± 0.013
CCCACTTC	0.171 ± 0.018

Sequence	PBM E-score of 8-mer
ACAAGTGA	0.243 ± 0.07
CCCACACC	0.438 ± 0.033
CACCAATG	0.179 ± 0.0061
CACACCGC	0.332 ± 0.037
CATCGCGA	0.197 ± 0.0055
CATCGCGC	0.259 ± 0.032
CGTTCGTA	-0.134 ± 0.018
GACCAAAA	-0.133 ± 0.0068
CTGCTAAC	0.321 ± 0.029
CCCTCACG	0.153 ± 0.063
CAAGGTGA	0.392 ± 0.0089
ATCGACAG	0.286 ± 0.005
ATACCTAT	-0.0845 ± 0.068
CAAAAAGC	0.0694 ± 0.065
TCGTGAAA	0.253 ± 0.054
CTGCGAAC	0.365 ± 0.0088
AGACACCT	0.4345 ± 0.003
GCTTGACA	0.258 ± 0.034
CACCTATG	0.427 ± 0.011
ACGCGAAG	0.185 ± 0.027
AGGTCTTA	-0.0667 ± 0.12
GAGTTGGA	-0.0967 ± 0.023
ACGCAACA	0.121 ± 0.024
CACCTAAC	0.387 ± 0.018
TCTTGTCA	0.24 ± 0.014

Sequence	PBM E-score of 8-mer
CGCGAAAC	0.344 ± 0.0048
CTCACATA	0.157 ± 0.034
AAGGTGCG	0.4522 ± 0.0011
AACCTCGA	-0.0446 ± 0.051
CACACCAA	0.38 ± 0.017
ACTTCACG	0.312 ± 0.018
GAACTTCA	-0.0825 ± 0.021
ATGGGGAG	-0.243 ± 0.051
CTTGACAC	0.436 ± 0.0093
AGTTGCGG	0.126 ± 0.029
TAACTACA	0.0924 ± 0.085
CGACGCGA	0.159 ± 0.068
CATAGAGA	-0.161 ± 0.012
TCGTGACA	0.325 ± 0.0037
ATTGCACA	0.121 ± 0.053
ATGTGTGA	0.4838 ± 0.001
ACACGTGA	0.283 ± 0.011
GGGCGCGA	0.422 ± 0.031
AGTGTCAG	0.371 ± 0.0097
GATGACAC	0.402 ± 0.0092
ATCAGGTG	0.386 ± 0.015
CCAAGAGC	-0.28 ± 0.06
GACACGTA	0.29 ± 0.0077
GAATAGCA	0.189 ± 0.0036
ACACTTGC	0.4 ± 0.0054

Sequence	PBM E-score of 8-mer
AAAGTGAT	0.205 ± 0.0065
AACCACTT	-0.0435 ± 0.018
GGGGAGCA	-0.25 ± 0.0084
AAGCGCGC	0.0762 ± 0.0076
AAGTGTAC	0.00907 ± 0.056
AACCCGTT	-0.0209 ± 0.077
AACTGTGA	0.376 ± 0.011
ACGTAGGG	-0.127 ± 0.051
TCAGGCAA	-0.143 ± 0.02
ACTTTCGC	0.328 ± 0.038
GGTGTGGA	0.456 ± 0.014
CCTAACTC	-0.0227 ± 0.032
GGACACCC	0.185 ± 0.023
AGGCGCGG	0.291 ± 0.017
GACAACAA	0.215 ± 0.015
GTGGCCAC	0.225 ± 0.026
AGGCTGGG	-0.179 ± 0.012
ATGCGAAC	0.154 ± 0.017
AACGCCTA	0.298 ± 0.038
CACCGATC	0.154 ± 0.014
TAACACCA	0.43 ± 0.011
CACCTAAG	0.383 ± 0.019
